Data from the supplement of paper PMC10646978.
± gives the standard deviation.

Key:
Details in all cases: modulator concentration 10 µM
[1] = test system: RAW-Dual (murine macrophage reporter line); experiment: NF-kB reporter (SEAP) activity fold change vs agonist alone; higher = enhanced NF-kB activity
Method in brief: (§1)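 In 384-well plates holding 50 000 RAW-Dual murine macrophage reporter cells per well, compound at 10 μM final was pre-incubated for 1 hour at 37 °C, after which a PRR agonist was added overnight. Supernatant SEAP read with QUANTI-Blue at 620 nm absorbance reported NF-κB, and Lucia luciferase read with QUANTI-Luc luminescence reported IRF. Fold change values come from dividing each reporter signal by the mean of agonist-only control wells on the same plate, averaged over replicate plates with propagated errors.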

[2] = test system: RAW-Dual (murine macrophage reporter line); experiment: IRF reporter (Lucia luciferase) activity fold change vs agonist alone; higher = enhanced IRF activity
Method in brief: as §1

[3] = test system: RAW-Dual (murine macrophage reporter line); experiment: viability score (confluency relative to resting cells, overnight) (fraction); higher = more viable, active = viable (0.7 or more)
Method in brief: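 In 384-well plates, RAW-Dual macrophages received compound at a final 10 μM overnight. Two confluency masks were then made with IncuCyte software from IncuCyte images of all imaged wells. The viability score is defined as confluency relative to resting cells. Passing the cutoff required both masks to lie above 70% of resting cells.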

[4] = agonist: CpG ODN 1826 0.5 ug/mL

Row | SMILES | NF-kB reporter [1, 4] | NF-kB reporter ([1]; agonist: LPS 0.1 ug/mL) | NF-kB reporter ([1]; agonist: MPLA […]) | IRF reporter ([2]; agonist: 3'3'-cGAMP 10 ug/mL) | IRF reporter ([2]; agonist: LPS 0.1 ug/mL) | IRF reporter ([2]; agonist: MPLA […]) | viability score [3]
1 | Cc1cn[nH]c1 | 0.122 ± 0.015 | 0.0449 ± 0.0036 | 0.154 ± 0.0086 | 0.685 ± 0.032 | 1.81 ± 0.19 | 2.85 ± 0.43 | 0.702 (active)
2 | O=C(NCCOc1cccc2cccnc12)c1c(F)cccc1F | 0.911 ± 0.088 | 1.01 ± 0.13 | 0.859 ± 0.049 | 0.961 ± 0.048 | 1.01 ± 0.1 | 1.05 ± 0.31 | 1.01 (active)
3 | COC(=O)Nc1nc2ccc(S(=O)c3ccccc3)cc2[nH]1 (stereo unspecified) | 1.1 ± 0.065 | 1.04 ± 0.11 | 1.12 ± 0.059 | 0.279 ± 0.081 | 0.924 ± 0.11 | 0.536 ± 0.18 | 1.01 (active)
4 | CN(C)CCC(c1ccc(Cl)cc1)c1ccccn1.O=C(O)/C=C\C(=O)O (stereo unspecified) | 1.02 ± 0.14 | 1.08 ± 0.23 | 1.1 ± 0.13 | 0.799 ± 0.042 | 1.23 ± 0.14 | 1.11 ± 0.085 | 0.995 (active)
5 | Clc1ccc2c(c1)CCc1cccnc1C2=C1CCNCC1 | 0.345 ± 0.04 | 0.654 ± 0.052 | 0.814 ± 0.048 | 0.505 ± 0.026 | 0.81 ± 0.14 | 0.754 ± 0.15 | 0.36 (inactive)
6 | O=C(Oc1ccc(Cl)c2cccnc12)c1cccc(Cl)c1 | 0.981 ± 0.16 | 1.05 ± 0.093 | 0.926 ± 0.11 | 0.994 ± 0.032 | 1.41 ± 0.21 | 1.45 ± 0.15 | 1 (active)
7 | COC(=O)C1=C(C)NC(=O)CC1c1c(F)cccc1Cl (stereo unspecified) | 0.986 ± 0.083 | 0.993 ± 0.087 | 0.975 ± 0.041 | 0.87 ± 0.032 | 1.03 ± 0.091 | 1.06 ± 0.14 | 0.995 (active)
8 | O=S(=O)(c1cccc2ccccc12)n1cnc2ccccc21 | 1.1 ± 0.084 | 1.06 ± 0.11 | 0.998 ± 0.1 | 0.944 ± 0.089 | 1.26 ± 0.25 | 1.33 ± 0.26 | 1.01 (active)
9 | COc1ccnc(CS(=O)c2nc3ccc(OC(F)F)cc3[nH]2)c1OC (stereo unspecified) | 1.18 ± 0.16 | 0.901 ± 0.1 | 0.879 ± 0.053 | 0.901 ± 0.056 | 1.07 ± 0.11 | 1.15 ± 0.15 | 0.999 (active)
10 | CC1(C)CC(=O)C2=C(C1)OC(N)=C(C#N)C21CCCC1 | 1.04 ± 0.18 | 0.94 ± 0.08 | 0.933 ± 0.072 | 0.91 ± 0.025 | 1.13 ± 0.15 | 1.3 ± 0.13 | 1 (active)
11 | O=C(CN1CCN(c2ccccc2F)C1=O)N1CCCC(Oc2ccncn2)C1 (stereo unspecified) | 0.874 ± 0.21 | 0.941 ± 0.052 | 0.992 ± 0.092 | 0.507 ± 0.025 | 0.968 ± 0.15 | 1.13 ± 0.27 | 0.547 (inactive)
12 | CC(=O)Nc1ccc(C(=O)Nc2ccc(Cl)cn2)cc1 | 1.16 ± 0.099 | 1.1 ± 0.085 | 1.09 ± 0.11 | 0.942 ± 0.04 | 0.94 ± 0.086 | 1.09 ± 0.15 | 1.04 (active)
13 | CC(C)C1=CC2=CCC3C(C)(C(=O)O)CCCC3(C)C2CC1 (stereo unspecified) | 0.962 ± 0.076 | 0.863 ± 0.065 | 0.891 ± 0.085 | 0.93 ± 0.03 | 1.22 ± 0.2 | 1.35 ± 0.33 | 1.05 (active)
